Source: PubChem BioAssay AID687001 (Broad Institute, 2013)
Measured potencies and affinities stand elsewhere. The source made the active and inactive calls.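 How the source made its calls: active means signal-lowering compounds whose fitted half-maximal concentration is at or below twice the top tested dose in every run; inconclusive means runs disagree, flat 30 to 70% inhibition, or poor curve fit; inactive means the rest.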

target: Protein S100-A4 (Homo sapiens) (UniProt P26447); test: human S100A4 peptide interaction inhibition curves – biochemical, fluorescence polarization, cherry-picked hits, dose response (AID 687001); conditions: FP, S100A4/TAMRA-myosin IIA peptide binding; series mostly up to 11 µM;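 further: 0% = DMSO neutral control wells and -100% = TFP positive control wells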
Sequence (P26447 whole entry, looked up): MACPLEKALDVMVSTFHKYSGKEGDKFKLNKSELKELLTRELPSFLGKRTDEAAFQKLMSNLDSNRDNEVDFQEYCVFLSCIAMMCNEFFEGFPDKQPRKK

outcome, inactive:
C[C@@H]1CCCCO[C@@H](CN(C)Cc2ccc(C(=O)O)cc2)[C@H](C)CN([C@H](C)CO)C(=O)c2cc(NC(=O)CCCN(C)C)ccc2O1, Cc1ccc(S(=O)(=O)Nc2ccc3c(c2)C(=O)N([C@H](C)CO)C[C@@H](C)[C@@H](CN(C)C(=O)NC(C)C)OCCCC[C@@H](C)O3)cc1, Cc1[nH]c(C)c(S(=O)(=O)N2CCN(c3ccccc3F)CC2)c1C(=O)N1CCCCC1, Cc1cc(=O)oc2c3c(cc(OCC(=O)NCC(=O)N[C@H](C(=O)O)C(C)C)c12)OC(C)(C)CC3, CCCn1cnc2c(oc3ccccc32)c1=O, CC(C)C(=O)Nc1ccc2c(c1)C(=O)N(C)[C@H]1CC[C@H](CC(=O)Nc3cccc(F)c3)O[C@@H]1CO2, Cn1c(=O)[nH]c(=O)c2c1nc(SCC(=O)O)n2CCOc1ccccc1, O=C(CCN1CCCCC1)N[C@H]1CC[C@@H](CCNS(=O)(=O)c2ccc(Cl)cc2)O[C@H]1CO, COc1cc(OC)c2ccc(=O)oc2c1C(CC(=O)N1CCN(c2ccccc2)CC1)c1ccc2c(c1)OCO2 (stereo not drawn), C[C@@H]1CN([C@H](C)CO)S(=O)(=O)c2ccc(C3=CCCCC3)cc2O[C@@H]1CN(C)Cc1ccccc1, CN(C)C(=O)[C@H]1[C@H](CO)[C@H]2Cn3c(cccc3=O)[C@@H]1N2C(=O)c1ccccc1, Cc1ccc2c(c1)C(c1ccccc1)N(C(=O)c1ccccc1[N+](=O)[O-])CC(=O)N2 (stereo not drawn), NC(=O)NC(Cc1ccccc1)C(=O)NCCCSc1ccccc1 (stereo not drawn), CO[C@@H]1CN(C)C(=O)c2cc(NS(=O)(=O)CC(F)(F)F)ccc2OC[C@@H](C)N(C)C[C@H]1C, COc1ccccc1[C@H]1C(c2ccc(F)cc2)=NN(c2ccccc2)[C@@H]1CO, CCOC(=O)Cc1csc(NC(=O)c2c(-c3ccccc3)noc2C)n1, N#C[C@@H]1[C@H](c2ccccc2C2=CCCCC2)[C@H](CO)N1C(=O)NC1CCCC1, COc1ccc(C#Cc2ccc([C@H]3[C@H]4CN(S(=O)(=O)c5ccccc5)CCCCN4[C@H]3CO)cc2)cc1, C[C@@H]1CCCCO[C@@H](CN(C)CC2CCCCC2)[C@@H](C)CN([C@H](C)CO)C(=O)c2cc(NS(=O)(=O)c3cn(C)cn3)ccc2O1, COc1ccc(C2=NN(CCC(=O)NC3CCC(C)CC3)C(=O)CC2)cc1 (stereo not drawn), C[C@H](NC(=O)C[C@@H]1CC[C@H](NC(=O)C2CCOCC2)[C@@H](CO)O1)c1ccccc1, O=C(NCCCN1CCC(Cc2ccccc2)CC1)C1CCC(=O)N1C1CCCC1 (stereo not drawn), CC(=O)N1c2ccc(S(=O)(=O)N3CCC(C(=O)Nc4ncccc4C)CC3)cc2CC1C (stereo not drawn), COc1ccc(NC(=O)N(C)C[C@@H]2Oc3ncc(C#CC(C)(C)O)cc3C(=O)N([C@H](C)CO)C[C@@H]2C)cc1, COc1ccccc1NC(=O)N[C@H]1CC[C@H](CCNS(=O)(=O)c2ccc(Cl)cc2)O[C@H]1CO, Cc1ccc(S(=O)(=O)Nc2ccc(O)c3ccccc23)c(C)c1, COCC(=O)N(C)C[C@H]1Oc2cc(C#CCN(C)C)ccc2S(=O)(=O)N([C@@H](C)CO)C[C@H]1C, COc1ccc(OC)c(S(=O)(=O)NCC(c2ccco2)N2CCc3ccccc32)c1 (stereo not drawn), CN1c2ccc(-c3ccccc3)cc2[C@@H]2[C@@H](CCN2C(=O)c2ccccc2)[C@H]1CO, CCCCNS(=O)(=O)c1ccc2nc(-c3cccnc3)cc(C(=O)NC(C)CC)c2c1 (stereo not drawn), Cc1ccc(S(=O)(=O)Nc2ccc3c(c2)C(=O)N([C@@H](C)CO)C[C@@H](C)[C@@H](CN(C)CC2CC2)OCCCC[C@@H](C)O3)cc1, O=C(NNC(=O)c1ccccc1F)c1cccc(-n2cccc2)c1, O=C(Nc1cccc(Cl)c1)N[C@H]1CC[C@H](CCNC(=O)C2CCCC2)O[C@H]1CO, CCOC(=O)C1CCCN(C(=O)c2cc(S(=O)(=O)N3CCCCCC3)ccc2OC)C1 (stereo not drawn), C[C@H](CO)N1C[C@H](C)[C@H](CN(C)C)Oc2ccc(NS(=O)(=O)c3ccccc3)cc2CC1=O, COCCn1c(SCC(=O)Nc2ccc(NC(C)=O)cc2)nc2ccccc2c1=O, CCOc1ccc(OCCNC(=O)c2cc(C3CC3)nc3c2cnn3C(C)C)cc1

Activity change, negative = inhibition, inactive:
Cc1ccc(/C=C2/SC(=O)N(CC(=O)N3CCOCC3)C2=O)s1 7.53% [at 2.6 µM]
